Values without a mark were called inactive. How the calls were made is not given here. Non-standard residues stand in square brackets, D forms with d. Residues, ends and D or L forms follow the SMILES beside them. Orn = NCCC[CH](N)C(=O)O

The test system of the assay is Aerobactin synthetase IucA (Klebsiella pneumoniae hvKP1). Briefly: Biochemical IucA enzyme inhibition primary screen of the Spectrum library (AID 1346200).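 Further: 100% = wells without compound and 0% = wells lacking enzyme.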 The following applies: malachite green pyrophosphate, A620, at 8 µM, hits give low values.
In the case of `CN1CCC(=C2c3ccccc3Sc3ccccc32)CC1`, the activity remaining was 119%. Turning to `C/C1=C\CC(C)(C)/C=C/CC2(C)OC2CC1` (centres undefined), the activity remaining was 107%. For `COCCc1ccc(OCC(O)CNC(C)C)cc1` (centres undefined), the activity remaining is 113%.

As for `COC1=CC(C)[C@@H]2C[C@H]3OC(=O)C[C@H]4C(C)=C(OC)C(=O)C([C@@]34C)[C@@]2(C)C1=O` (some centres undefined), the activity remaining was 97.8%. Regarding `C=C[C@H]1CN2CC[C@H]1C[C@@H]2[C@H](O)c1ccnc2ccc(OC)cc12`, the activity remaining was 112%. For `COc1ccc2c(c1)OCC(Cc1ccc(OC)c(OC)c1)C2=O` (centres undefined), the activity remaining was 95.4%.

Regarding `CCC[C@@H]1C[C@@H](C(=O)N[C@H]([C@H]2O[C@H](SC)[C@H](O)[C@@H](O)[C@H]2O)[C@H](C)O)N(C)C1`, the activity remaining was 111%. On to `CCCSc1ccc2nc(NC(=O)OC)[nH]c2c1`, for which the activity remaining is 111%.

For `O=C(OCc1ccccc1)c1ccccc1`, the activity remaining is 108%.

Take `COc1cc(/C=C/C(=O)/C=C(O)/C=C/c2ccc(O)c(OC)c2)ccc1O`: the activity remaining was 103%.

With `CN(C)CCCO[C@H]1[C@@H](C(O)CO)OC2OC(C)(C)O[C@@H]21` (some centres undefined), the activity remaining was 95%.

As to `CCCCCCCCCc1ccc(OCCOCCOCCOCCOCCOCCOCCOCCOCCO)cc1`, the activity remaining is 109%. Turning to `COc1ccc2c(c1)CCC1C2CCC2(C)C1C[C@@H](O)C2O` (some centres undefined), the activity remaining is 114%. For the compound `C[C@@H]1CC[C@@]23CCC4(C)[C@@](C=CC5[C@@]6(C)CC[C@H](O)C(C)(C)C6CC[C@]54C)(OC2=O)C3[C@H]1C` (some centres undefined), the activity remaining was 99.4%. In the case of `C[C@@H]1CC2C3CCC4=CC(=O)C=C[C@]4(C)[C@@]3(F)[C@@H](O)C[C@]2(C)[C@@]1(O)C(=O)CO` (some centres undefined), the activity remaining is 119%.

As for `COc1ccc2c(c1)OC1(O)COc3cc(OC)c(OC)cc3C1=C2` (centres undefined), the activity remaining is 107%. The figure for `CO[C@@H]1[C@@H](O[C@@H]2O[C@H](C)[C@@H](O[C@H]3C[C@@](C)(O)[C@H](O)[C@H](C)O3)[C@H](N(C)C)[C@H]2O)[C@@H](CC=O)C[C@@H](C)[C@@H](O[C@H]2CC[C@H](N(C)C)[C@@H](C)O2)/C=C/C=C/C[C@H](C)OC(=O)C[C@H]1O` is 96.2%. As to `CC(C)c1c(O)ccc2c1CCC1[C@@](C)(C=O)CCC[C@]21C` (some centres undefined), the activity remaining was 99.8%. Then `COc1cc(CNC(=O)CCCC/C=C/C(C)C)ccc1O`, with 109%; and `c1ccc(CC2=NCCN2)cc1`, with 118%; and `C[C@]12C=CC(=O)C=C1CCC1C2[C@@H](O)C[C@@]2(C)C1CC[C@]2(O)C(=O)COP(=O)(O)O` (some centres undefined), with 117%.

On to `CC(=O)O[C@H]1CCC2(C)C3=C(CCC2C1(C)C)[C@]1(C)CCC(C(C)CCC=C(C)C)[C@@]1(C)CC3` (some centres undefined), for which the activity remaining is 111%. `C/C=C\C1=C(C(=O)O)N2C(=O)C(NC(=O)C(N)c3ccc(O)cc3)C2SC1` (centres undefined): the activity remaining was 115%. Consider `COc1cc(O)c(C)c(O)c1`, for which the activity remaining was 112%.

Take `Nc1ccn(C2O[C@H](CO)[C@@H](O)[C@H]2O)c(=O)n1` (some centres undefined): the activity remaining was 101%.

Consider `O=C1C[C@@H](c2ccc(O)cc2)Oc2cc(O)cc(O)c21`, for which the activity remaining was 95.7%. In the case of `CC(=O)NCCCS(=O)(=O)O`, the activity remaining is 103%. In the case of `C[N+]12CCC(CC1)C(OC(=O)C(O)(c1ccccc1)c1ccccc1)C2` (centres undefined), the activity remaining was 111%. As to `COc1ccc2ccc(=O)oc2c1CC=C(C)C`, the activity remaining was 106%. `CC(C)CC1NC(=O)C(CCCN)NC(=O)C(C(C)C)NC(=O)C(Cc2ccc(O)cc2)NC(=O)C(CCC(=O)O)NC(=O)C(CC(=O)O)NC(=O)C(Cc2ccccc2)NC(=O)C(Cc2ccccc2)NC(=O)C2CCCN2C(=O)C(Cc2ccccc2)NC1=O` (centres undefined) (cyclo(DEYV[Orn]LFPFF); configuration not given here): the activity remaining was 113%. Consider `NS(=O)(=O)c1cc2c(cc1C(F)(F)F)NCNS2(=O)=O`, for which the activity remaining is 107%. As for `CC(=O)Oc1cc(-c2coc3cc(OC(C)=O)c(OC(C)=O)c(OC(C)=O)c3c2=O)cc(OC(C)=O)c1OC(C)=O`, the activity remaining is 88.1%.

As to `COc1c(O)cc2c(-c3ccccc3)cc(=O)oc2c1OC`, the activity remaining was 130%.

For `CC1CC(OC(=O)c2ccccc2O)CC(C)(C)C1` (centres undefined), the activity remaining was 110%. `OC[C@H]1O[C@@H](O[C@@H]2[C@@H](CO)O[C@](O)(CO)[C@H]2O)[C@H](O)[C@@H](O)[C@H]1O`: the activity remaining is 121%. With `NC(=NCCC[C@H](N)C(=O)O)NC(CCC(=O)O)C(=O)O` (some centres undefined), the activity remaining was 107%. For `C=CCS(=O)C[C@H](N)C(=O)O` (some centres undefined), the activity remaining is 125%. In the case of `COC(=O)C[C@H]1C2(C)CC34OC5(C)O[C@@]6([C@H](OC)C(OC(=O)C(C)C)[C@]7(C)C(/C(=C(/OC)C(C)C)C(=O)O[C@H]7c7ccoc7)[C@@]6(O5)[C@H](OC)[C@@]3(OC)C2OC(C)=O)[C@]14C` (some centres undefined), the activity remaining was 119%. `C=CC(C1=CC(=O)C=CC1=O)c1ccccc1` (centres undefined): the activity remaining is 119%.

(Values after PubChem BioAssay.)
